About 83,000 compounds went through this panel and 20% of them were active in at least one assay; those are over-represented in the sample as a whole.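 Compound tested at a single concentration for 48 hours in 96-well plates; a percent growth value below 10 was scored as active.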 Values without a mark were called inactive. Activity calls are given as the source filed them.
Tested on: OVCAR-3 ovarian
Test: NCI-60 one-dose screen, 48 h (100 = growth as untreated, 0 = no growth, -100 = all killed)
Conditions: 10 µM
Description: Growth inhibition of the OVCAR-3 human tumor cell line is measured as a screen for anti-cancer activity. Cells are grown in 96 well plates and exposed to the test compound for 48 hours. Compounds are tested at a single concentration, which is 10^-5 M for most compounds. The reported endpoint is percent growth (GI% or GIPRCNT), where numbers from 0 - 100% represent growth inhibition, and numbers from -100% - 0 represent cell death. For example, a value of 40 represents 60% growth inhibition. A value of 0 means no net growth occurred over the course of the experiment. A value of -40 indicates 40% of cells at the beginning of the experiment died by the end of the experiment. A value of -100 means all cells are dead at the end of the experiment.
NCI-60 Human Tumor Cell Lines Screen was performed using the standard one-dose NCI protocol, which is described in more detail at https://dtp.cancer.gov/discovery_development/nci-60/default.htm.
Compounds with GIPRCNT values below 10 were considered active. Activity score was based on GIPRCNT using the following formula: […]
Score is 0 for GIPRCNT values of 100 or above, 50 for GIPRCNT values of 0, and 100 for GIPRCNT values of -100.

Row | Compound | growth
1 | CC1=C(c2cc(-c3ccc(Cl)cc3)c(C#N)c(N)n2)C(c2ccccc2)NC(=S)N1 (stereo not given) | 17.1%
2 | O=c1oc2ccc(-c3ccc(F)cc3F)cc2c(=O)n1-c1ccc(F)cc1 | 3.4% (active)
3 | CN1C(=O)N(C)C2SC(N/N=C/c3cccs3)=NC21 (stereo not given) | -54% (active)
4 | Cc1ccc(/C=C(\C#N)n2nnc3c(F)cccc32)cc1 | 0.864% (active)
5 | Cc1ccc(CSc2nc(Cl)c(C#N)c(-c3ccc(F)cc3)n2)cc1 | 86.3%
6 | Cc1nc(Nc2nc(C)c3ccc(OCCN4CCOCC4)cc3n2)[nH]c(=O)c1C | 3.38% (active)
7 | COc1cc2c(c(OC)c1OC)C(=O)CC(c1cccc(NC(=O)c3cccc(N)c3)c1)O2 (stereo not given) | 80.9%
8 | COC(=O)CC1CC1C1Cc2c(nc(N(C)S(C)(=O)=O)nc2C(C)C)-c2ccc(F)cc21 (stereo not given) | 97.5%
9 | CC1(C)CC[C@]23CC[C@]4(C)[C@H](CC[C@@H]5[C@@]6(C)CC[C@H](N)C(C)(C)[C@@H]6CC[C@]54C)[C@H]2[C@H]1OC3=O | -81% (active)
10 | COc1ccccc1C(=O)NNC(=O)CSc1nc2c(c(=O)[nH]1)CCCC2 | 102%
11 | COc1ccc2[nH]c(=O)c(CSc3ccc(Nc4nccc(-c5ccc(Cl)cc5)n4)cc3)cc2c1 | 116%
12 | CN1C/C(=C\c2ccc(O)cc2O)c2[o+]c3cc(O)ccc3cc2C1 | -8.86% (active)
13 | Cc1ccc(NC(=O)c2ccc(-n3c(=O)[nH]c4ccccc4c3=O)cc2)cc1 | 90.5%
14 | O=c1[nH]c2ccccc2cc1CSc1ccc(Nc2nccc(-c3ccc(C(F)(F)F)cc3)n2)cc1 | -61.1% (active)
15 | Brc1ccc(N/N=C/c2c[nH]c3ccccc23)nc1 | 19.5%
16 | CO[C@@H]1CSS[C@H]1Cn1nc(-c2ccc(Oc3ccccc3)cc2)c2c(N)ncnc21 | 104%
17 | COC1CC(Cn2cc(COc3ccc4ccc(=O)oc4c3)nn2)C(OCc2ccccc2)C(OCc2ccccc2)C1OCc1ccccc1 (stereo not given) | 125%
18 | COc1ccc(C(=O)Nc2sc3c(c2C#N)CCC(=O)C3)cc1C(F)(F)F | -6.94% (active)
19 | Nc1nc2c(F)c(F)c(F)c(F)c2s1 | 104%
20 | O=C(/C=C/Nc1ccccc1)c1ccc2c(c1)Nc1ccccc1S2 | 91.1%

Row | Compound | growth
21 | COc1cnc2c(c1)C(=O)c1c-2n(CCCNC(C)C)c(=O)c2cc(OC)c(OC)cc12 | 5.2% (active)
22 | Nc1nnc(-c2c[nH]c3ccc(F)cc23)c(-c2c[nH]c3ncccc23)n1 | 59.3%
23 | CC(=C(c1ccc(OCCCN(C)C)cc1)c1ccc(OCCCN(C)C)cc1)c1ccccc1 | -93.6% (active)
24 | Cc1ccc(-c2nc3ccc(C(=O)N=Nc4c(O)[nH]c5ccc([N+](=O)[O-])cc45)cc3[nH]2)cc1 | 21.9%
25 | COc1cc(/C=C/C(=O)c2ccc(C(F)(F)F)cc2)ccc1Oc1nc(Nc2ccc(F)cc2)nc(N(C)C)n1 | 79.6%
26 | CN1CCN(c2ccc(Nc3nc(NCCCNC(=O)c4ccccc4)c4sccc4n3)cc2)CC1 | 78.5%
27 | CC1=C2C(=C[C@@](C)(COCOCCCl)[C@@H]2O)C(=O)[C@](C)(O)C12CC2 | -27.4% (active)
28 | O=C1N/C(=N\c2nccs2)S/C1=C\c1cccs1 | 44.2%
29 | CCCn1c(O)c(N=Nc2nc(-c3cc4ccccc4oc3=O)cs2)c2cc(Br)ccc21 | 100%
30 | COc1ccc(-c2nc(-c3ccccc3)c(-c3ccccc3)n2-c2ccc(S(=O)(=O)Nc3ncccn3)cc2)cc1OC | 90.1%
31 | O=C(Nc1nc2ccc([N+](=O)[O-])cc2s1)Nc1cc(Cl)ccc1I | -21.2% (active)
32 | COc1cccc2nc(Nc3ccc(F)c(NC(=O)c4ccc(CN5CCN(C)CC5)c(C(F)(F)F)c4)c3)ccc12 | -33.3% (active)
33 | COc1cc(/C=C/C(=O)c2ccc(NC(=O)CSc3nnc(-c4c[nH]c5ccccc45)n3-c3ccccc3)cc2)cc(OC)c1OC | 66%
34 | COc1ccc(C2NC(=S)NC(C)=C2C(=O)OC(C)C)cc1OC (stereo not given) | 113%
35 | C=C1CC[C@H](C(=C)C)[C@H]2C=C(C)C(=O)C3=C(C(=O)[C@@](C)(O)C3)[C@H]12 | -41.7% (active)
36 | COc1cc(/C=N/NC(=O)c2ccc3nc(-c4ccc(Cl)cc4)[nH]c3c2)cc(OC)c1OC | -90% (active)
37 | O=C(NCCCCCCCCCC[P+](c1ccccc1)(c1ccccc1)c1ccccc1)c1ccc(-n2nc(-c3ccccc3O)nc2-c2ccccc2O)cc1 | -14.1% (active)
38 | COc1cccc(/C=C2\N=C(C)N(CCc3ccc(S(N)(=O)=O)cc3)C2=O)c1 | 113%
39 | COc1ccc(/C(CSc2nnc(-c3c[nH]c4ccccc34)n2-c2ccccc2)=N/O)cc1 | 30.5%
40 | O=C(NO)c1ccc(-c2nc3ccc4[nH]ncc4c3c3c2CCCC3)cc1 | -57% (active)

From PubChem BioAssay (NCI)
